M1 ag: human M1 muscarinic receptor agonism; P11229; CHO-K1 hM1, Fluo-8 calcium fluorescence, agonist mode; 0% DMSO, 100% acetylcholine EC100; activation, % at 3 µM; actives 0.33% (n = 360,000);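 active = activation above the run's mean compound activation plus 3 SD, cut at about 16% in these data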;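 note: peak over basal fluorescence ratio within a 140 s kinetic read after compound addition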
Target sequence (P11229 whole entry, looked up): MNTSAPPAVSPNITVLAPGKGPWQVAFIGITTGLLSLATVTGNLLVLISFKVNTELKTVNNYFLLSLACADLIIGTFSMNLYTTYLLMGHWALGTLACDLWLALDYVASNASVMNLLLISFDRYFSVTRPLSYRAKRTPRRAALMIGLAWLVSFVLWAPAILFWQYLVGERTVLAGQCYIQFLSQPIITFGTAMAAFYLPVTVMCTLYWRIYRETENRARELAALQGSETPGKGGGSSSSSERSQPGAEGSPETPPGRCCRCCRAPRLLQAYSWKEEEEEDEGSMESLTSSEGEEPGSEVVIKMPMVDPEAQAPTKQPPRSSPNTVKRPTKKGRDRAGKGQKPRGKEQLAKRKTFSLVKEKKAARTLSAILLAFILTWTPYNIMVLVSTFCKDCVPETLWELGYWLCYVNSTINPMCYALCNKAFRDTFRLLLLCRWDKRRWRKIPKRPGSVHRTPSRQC
M1 PAM: potentiates human M1 receptor response to acetylcholine; activation, % at 3 µM; actives 0.088% (n = 360,000); CHO-K1 hM1, Fluo-8 calcium fluorescence, ACh EC20; 0% = ACh EC20, 100% = maximal ACh; AID 588819; in the data active = activation above about 19%, passing the limit was not always enough
CHO-K1 Ca antag: nonselective inhibitor or artifact in parental CHO-K1 cells; ATP-induced calcium, Fluo-8 fluorescence; inhibition, % at 3 µM; actives 0.6% (n = 360,000); AID 602250;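 active = inhibition above a per-plate cutoff, the plate's mean sample inhibition plus 3 SD, cut at about 24% in these data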;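 note: 0% = DMSO plus EC80 ATP and 100% = DMSO alone without ATP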
M1 ag parental: nonselective activator or artifact in parental CHO-K1 cells | actives 0.48% (n = 360,000) | activation, % at 3 µM | Fluo-8 calcium fluorescence; scaled to maximal ATP response, vehicle zero; in the data active = activation above about 15%;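 note: untransfected CHO-K1 host cells lacking M1 receptor as counterscreen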
CHRM1 antagonist: human CHRM1 antagonism | actives 1.3% (n = 360,000) | AID 588852 | CHO-K1 hM1, Fluo-8 calcium fluorescence, ACh EC80 antagonist | inhibition, % at 3 µM;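 active = percent inhibition above its own plate's cutoff, namely the mean of that plate's compound wells plus 3 SD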;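 note: peak over basal fluorescence ratio during 140 s after agonist addition; 0% = ACh EC80 plus DMSO and 100% = DMSO alone without agonist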
CHO-K1 Ca PAM: M1 PAM counterscreen hit in parental CHO-K1 cells; ATP EC20, Fluo-8 calcium fluorescence; 0% at ATP EC20, 100% at ATP max; actives 0.02% (n = 360,000); activation, % at 3 µM; AID 602247;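 active = activation above the run cutoff, the mean activation of all test compounds plus 3 SD, cut at about 40% in these data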;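 note: peak over basal fluorescence ratio in a 140 s read after ATP addition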
The depositor's hits bear a star. A selection: hits, their analogues and other compounds. The true share with any hit is near 2.4%.

SMILES | M1 ag | M1 PAM | CHO-K1 Ca antag | M1 ag parental | CHRM1 antagonist | CHO-K1 Ca PAM
O=C1CC(O)(C(F)F)Oc2ccc3ccccc3c21 (stereo not drawn) | -4.2 | -0.6 | -0.1 | 0.1 | 4.8 | 10.0
COc1ccc(OCC(=O)N/N=C2\CCCc3ccccc32)cc1 | -5.5 | -8.2 | 24.6* | 3.9 | 10.9 | -14.8
CN(C)S(=O)(=O)c1ccc2oc(SCC(N)=O)nc2c1 | -1.2 | 8.4 | 5.0 | 0.4 | -9.1 | -6.8
Cc1onc(-c2c(F)cccc2Cl)c1C(=O)N=C(N)N1CCCC1 | -4.5 | 2.3 | 5.6 | 0.0 | -11.2 | -17.1
Cc1sc2ncnc(NC3CCN(Cc4ccccc4)CC3)c2c1C | -5.7 | -23.0 | 10.4 | 10.6 | 42.8* | 10.9
COCCNC(=O)c1cc2c(=O)[nH]c3ccccc3c2s1 | -0.7 | 4.9 | -4.3 | 1.0 | 4.8 | -0.6
COc1cc(/C=C(\C#N)c2nc3ccccc3o2)ccc1O | 35.4* | -15.0 | 30.3* | 45.3* | 40.4* | -21.0
CSc1ccccc1NC(=O)c1ccccc1 | -3.9 | 8.3 | -0.1 | 16.1* | -10.8 | 10.0
COCCNC(=O)/C(C#N)=C/C=C/c1ccccc1[N+](=O)[O-] | -5.5 | 4.2 | -17.5 | 0.5 | -2.4 | -5.2
C[N+]1(C)CC[C@H](OC(=O)[C@@](O)(c2ccccc2)C2CCCC2)C1 | -7.5 | -26.4 | 17.2 | -0.1 | 99.5* | -7.8
CN1CCN(S(=O)(=O)c2ccc3c(c2)C(C)(C)C(=O)N3C)CC1 | -1.2 | -1.1 | 24.6* | 0.2 | 5.7 | -5.2
CC(=O)c1c(C)[nH]c(C(=O)OCc2ccccc2)c1C | 0.4 | -2.7 | 20.1 | 2.4 | 4.2 | -15.5
O=C(N/N=C/c1cc2ccccc2nc1Cl)/C(=C/c1cccs1)NC(=O)c1ccccc1 | -1.5 | -0.8 | -7.7 | 2.8 | 3.2 | -20.4
CCN(C(=O)COC(=O)c1ccc(S(=O)(=O)N2CCCc3ccccc32)cc1)C1CCS(=O)(=O)C1 (stereo not drawn) | -13.8 | -32.3 | -7.6 | 0.4 | 72.1* | 12.1
Cc1nc2ccccc2cc1OCc1ccccc1 | -1.6 | -12.4 | 15.0 | 5.2 | 17.5* | 11.9
CN(C)CCNc1nc(-c2ccccc2)nnc1C(F)(F)F | -0.4 | -2.1 | 45.6* | 5.6 | -18.4 | 2.3
Cc1cc(Cl)c(OCCOCCN2CCCC(C)C2)c(Br)c1 (stereo not drawn) | -7.4 | -28.1 | -13.7 | 2.3 | 62.5* | 5.0
CCCC[n+]1ccn(C2=C([O-])c3ccccc3C(=O)/C2=N\S(=O)(=O)c2ccccc2)c1 | -2.2 | -1.4 | -4.2 | 0.2 | -3.8 | 14.0
O=C(Nc1nc2ccccc2[nH]1)C1CC1 | -2.4 | 1.4 | -4.7 | -0.3 | 5.4 | -9.6
CCc1noc(C)c1C(=O)Nc1nc(-c2ccc(OC)cc2)cs1 | -2.0 | -18.7 | 4.3 | 3.4 | 36.6* | -16.7
Cc1ccccc1N1C(=O)c2cccc3c(N(C)CCO)ccc(c23)C1=O | 8.3 | -7.7 | 6.9 | 16.5* | 0.7 | 3.0
CCOc1ccccc1C1C2C(=O)N(c3ccccc3)C(=O)C2ON1c1ccccc1 (stereo not drawn) | -4.2 | -11.7 | 6.8 | 2.7 | 27.6* | 10.3
O=C(COC(=O)c1cc(Cl)cc(Cl)c1)NCCN1C(=O)CSC1=O | -6.6 | -4.1 | 25.8* | -0.4 | 3.0 | -14.5
COc1ccc(C2C=C(c3ccc(Br)cc3)Nc3nc(N4C(=O)CCC4=O)nn32)cc1 (stereo not drawn) | -1.1 | -1.1 | 32.8* | -0.4 | 9.3 | -7.3
N#C/C(=C\c1cn(-c2ccccc2)nc1-c1cc2ccccc2o1)c1nc2ccccc2[nH]1 | -3.6 | -0.6 | 3.6 | 0.1 | 6.7 | -2.3
SMILES | M1 ag | M1 PAM | CHO-K1 Ca antag | M1 ag parental | CHRM1 antagonist | CHO-K1 Ca PAM
c1ccc(-c2ccccc2OCCOCCN2CCCCC2)cc1 | -8.5 | -13.8 | -5.8 | 1.3 | 18.8 | 15.8
COCCNC(=O)CSc1nc(N)c(NC(=O)c2ccccc2F)c(=O)[nH]1 | 2.8 | 17.1 | 24.3* | -0.2 | -3.8 | -14.8
O=C(Nc1cccc(C(=O)Nc2cccc(Br)c2)c1)c1ccccc1 | 3.2 | -7.7 | 25.4* | 7.6 | 0.1 | -20.0
COc1ccc(NC(=O)CSc2nnc(NC(=O)C3CC3)s2)cc1OC | 0.8 | 2.5 | -8.7 | 1.4 | -7.4 | 16.3
Cc1ccc(/C=C2\SC(N3CCN(C(c4ccccc4)c4ccccc4)CC3)=NC2=O)o1 | -10.8 | -26.2 | -10.8 | 1.1 | 51.9* | 20.6
C=CCn1c(-c2csc3c2CCC(C)C3)n[nH]c1=S (stereo not drawn) | -12.8 | -13.0 | 6.6 | -0.1 | 0.3 | -6.7
CCOc1ccc(C(=O)NCC(=O)OCc2cc([N+](=O)[O-])cc3c2OCOC3)cc1OCC | -8.4 | 7.0 | -3.6 | 1.2 | -7.7 | 16.4
CSC1=NSC2=NC(=O)/C(=C\c3ccc(OC(=O)c4ccco4)cc3)C(=N)N12 | -3.2 | 3.9 | -13.9 | 0.5 | -3.9 | 10.6
COc1cc(N)c(Cl)cc1C(=O)OCC(=O)NCC1CCCCC1 | 3.8 | 10.4 | -6.9 | -0.1 | -7.3 | 9.4
O=C(Nc1cccc(-c2cnc3ccccc3n2)c1)c1cccc(NC(=O)c2ccco2)c1 | 1.8 | -14.9 | 31.2* | 4.4 | 35.0* | 8.1
Cc1nn(-c2ccccc2)c(OC(=O)c2cccs2)c1S(=O)(=O)c1ccc([N+](=O)[O-])cc1 | 0.3 | 12.9 | -8.4 | 0.5 | -14.3 | -5.8
O=C1CC(=C(c2ccccc2)c2ccccc2)C(=O)N1CCN1CCN(c2cccc(Cl)c2)CC1 | -4.5 | -1.0 | -0.5 | 0.6 | 6.6 | 1.6
COc1ccc(CCNC(=O)Cc2c(Cl)cccc2Cl)cc1 | -5.1 | 5.2 | -14.4 | 0.4 | -3.3 | 19.2
C/C(=N\NC(=O)c1ccc(CSc2nc(C)cc(C)n2)cc1)c1ccco1 | -2.0 | 4.6 | -9.6 | 1.1 | -6.2 | 3.4
Fc1ccc(C(CCCn2nnc(-c3cccnc3)n2)c2ccc(F)cc2)cc1 | -1.5 | -8.3 | 2.5 | 3.1 | 27.3* | 15.3
N=C1/C(=C\c2coc3ccccc3c2=O)C(=O)N=C2SC=CN12 | 47.0* | -22.2 | 31.0* | 83.2* | 40.7* | -27.1
COc1ccc(OC)c(NC(=O)c2csc(Cl)c2OC)c1 | -4.2 | 12.6 | 6.8 | -1.9 | -2.1 | -10.4

Screening data deposited in PubChem BioAssay by The Scripps Research Institute Molecular Screening Center.
